Assay results: PubChem BioAssay (NCATS)
Inconclusive results are not listed. Calls of active or inactive are those of the source. The call rests on the fitted dose curve; in most records, active means well fitted inhibition curve with a large enough effect; inconclusive means small, poorly fitted or top-dose-only effect; inactive means flat fitted curve, though single readings scatter.

Target: Calcium and integrin-binding protein 1 (Homo sapiens) (UniProt Q99828)
Experiment: Primary qHTS for Identification of Calcium Integrin Binding Protein 1 (CIB1) Competitor (AID 1508620);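 further: GST tagged CIB1 binding a fluorescein labelled alphaIIb integrin peptide tracer; top concentration of the series differs between compounds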
Conditions: CIB1-GST / FITC-alphaIIb peptide fluorescence polarization; series mostly up to 114 µM; activity change, negative = inhibition: at the top concentration
Text: Assay Provider: Ulhas P. Naik, PhD Sidney Kimmel Medical College Thomas Jefferson University, Philadelphia, PA Primary function of platelets is to maintain hemostasis. At the site of vascular injury, platelets adhere to adhesive proteins such as collagen and von Willebrand factor. Adherent platelets are activated and generate soluble platelet agonists such as thrombin, ADP and thromboxane A2. Following exposure of circulating platelets to these agonists, results in platelet shape change, granule secretion and activation of platelet integrin alphaIIb-beta3. Ligand binding to activated integrin alphaIIb-beta3 triggers outside-in signaling, leading to platelet aggregation, stabilization of platelet plug, and clot retraction. Upon atherosclerotic plaque rupture also causes platelet plug formation, which underlies a number of cardiovascular diseases such as myocardial infraction and stroke. A number of anti-platelet drugs such as aspirin, clopidogrel, prasugrel, vorapaxar, and eptifibatide are currently available to prevent the thrombotic complications. However, these anti-platelet agents have several limitations including inherent variability in individual responses, developing resistance, and serious bleeding side effects. For these reasons they are not suitable for long-term protection. Based on the experiences with current anti-platelet drugs, it appears that the most useful therapeutic approach is to intersect the secondary responses such as integrin outside-in signaling or recruitment of platelets by TxA2 and secreted ADP. Compounds, which can largely preserve the primary hemostatic function of platelets but inhibit secondary response will be most desired therapeutic agents for treatment of cardiovascular disease. CIB1 is a calcium integrin binding protein, which specifically interact with the alphaIIb subunit of integrin alphaIIb-beta3. Binding of CIB1 to alphaIIb regulates the outside-in signaling in platelets, which is needed for thrombus stabilization and thrombus growth. […] Therefore, we propose that discovery of a small molecule that can prevent the association of CIB1 and alphaIIb-beta3 will be a potential anti-platelet agent that can block the thrombus formation without undue effect on hemostasis. Reference: [1] Naik MU, Nigam A, Manrai P, et al. CIB1 deficiency results in impaired thrombosis: the potential role of CIB1 in outside-in signaling through integrin alpha IIb beta 3. J Thromb Haemost.
PROTOCOL TABLES SEQUENCE No. (1, 2, 3, etc.); […] (e.g., Cells, Incubation, Reagent, etc.); VALUE and DESCRIPTION. 1; Reagent; 3 uL; Protein or buffer (4/3x) 2; Compound; 46 nL; Control inhibitor / compound library 3; Time; 15 min; Room temperature incubation 4; Reagent; 1 uL; Fluorescent labeled peptide (4x) 5; Time; 1000 rpm; Centrifuge 6; Time; 15 min; Room temperature incubation 7; Detection; Ex 480/ Em 540; ViewLux Fluorescence Read NOTES (numbers refer to sequence above) 1; Protein Mixture: C1B1-GST (final concentrations of 1 uM). […] 3; Room temperature incubation. 4; Fluorescent Labeled Peptide: FITC-aIIb (final concentration of 100 nM). Sequence of alphaIIb peptide: Acetyl-[…]-FITC (purity is 95.83%). 5; Centrifuge 1000 rpm (164 g) for 15 seconds. 6; Room temperature incubation. 7; ViewLux Fluorescent Polization Read: excitation = 480(20) / emission = 540(25) S and P; FITC Dichroic mirror.
On the % scale 0 is the no-effect control and ±100 the full control effect.

Chain of Calcium and integrin-binding protein 1 (Homo sapiens) (Q99828 whole entry, looked up): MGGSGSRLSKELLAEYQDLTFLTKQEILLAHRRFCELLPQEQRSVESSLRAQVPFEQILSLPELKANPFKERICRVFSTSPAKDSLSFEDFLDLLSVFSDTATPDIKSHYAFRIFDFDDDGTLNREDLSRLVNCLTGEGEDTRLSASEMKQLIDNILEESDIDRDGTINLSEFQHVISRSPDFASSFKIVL

SMILES | activity change, negative = inhibition
Cc1nc2ccc(Oc3ccc(F)cc3)cc2c(=O)n1C[C@H]1CCCN(C(C)C)C1 | -0.0397% (inactive)
COC(=O)C1=C2Nc3ccccc3C23CCN2CCCC(C(C)O)(C1)C23 (stereo not given) | 1.62% [at 57.7 µM] (inactive)
C=C1CC23CC1CCC2C12OC(=O)C(C)(CCC1O)C2C3C(=O)O (stereo not given) | -3.84% [at 57.7 µM] (inactive)
CC1(C)CC[C@]2(C(=O)O)[C@H](O)C[C@]3(C)C(=CCC4[C@@]5(C)CC[C@H](O[C@@H]6O[C@H](CO[C@@H]7OC[C@H](O)[C@H](O)[C@H]7O[C@@H]7OC[C@@H](O)[C@H](O)[C@H]7O)[C@@H](O)[C@H](O)[C@H]6O[C@@H]6O[C@H](CO)[C@@H](O)[C@H](O)[C@H]6O)C(C)(C)C5CC[C@]43C)[C@@H]2C1 (stereo not given in full) | -0.251% [at 30.2 µM] (inactive)
COc1cc2ncnc(Nc3cccc(Cl)c3F)c2cc1OC(=O)N1CCN(C)C[C@H]1C | 1.21% (inactive)
O=[N+]([O-])c1cccc2[nH]c(CNc3nc(N4CCOCC4)nc4c3ncn4-c3ccsc3)nc12 | -1.01% (inactive)
C[C@@H]1O[C@@H](OC[C@H]2O[C@@H](OC(CCCCc3ccc(O)cc3)CCc3ccc(O)cc3)[C@H](O)[C@@H](O)[C@@H]2O)[C@H](O)[C@H](O)[C@H]1O (stereo not given in full) | -2.03% [at 30.2 µM] (inactive)
OC1CCC(Nc2ncc3nc(Nc4c(F)cc(F)cc4F)n([C@H]4CCOC4)c3n2)CC1 (stereo not given in full) | -1.96% (inactive)
CC(C)C(CO)Nc1nc(Nc2ccc(C(=O)O)c(Cl)c2)c2ncn(C(C)C)c2n1 (stereo not given) | -5.83% (inactive)
CC(=O)N[C@@H](CCCCN)C(=O)N(C)[C@@H](CC(C)C)C(=O)N[C@H](C(=O)N(C)[C@@H](Cc1ccccc1)C(=O)N[C@H](Cc1ccccc1)C(N)=O)C(C)C | 1.59% [at 12.4 µM] (inactive)
CCOC(=O)c1sc(NC(=O)[C@H](C(C)C)n2c(=O)[nH]c3ccccc3c2=O)nc1C | -3.78% (inactive)
Cc1csc(NC(=O)c2ccc(COc3cccc(Cl)c3)o2)n1 | -0.402% (inactive)
c1cc(Nc2cc(C3CC3)[nH]n2)nc(Nc2ccc3nc[nH]c3c2)n1 | 0.349% (inactive)
O=C1CC2(CCCC2)[C@H](O)C(=O)N1CCCCN1CCN(c2ncccn2)CC1 | 0.741% (inactive)
CCOc1cc(N2CCC(O)CC2)ccc1Nc1ncc2c(n1)N(C1CCCC1)CCC(=O)N2C | -0.402% (inactive)
CC/C=C\[C@H](O)[C@H](O)C1=C(C)C(=O)[C@]2(O1)C(=O)N[C@@](OC)(C(=O)c1ccccc1)[C@@H]2O | 0.43% [at 57.7 µM] (inactive)
C=C1CC2C(C)(CCC(=O)O)C(C(C)(C)O)CCC2(C)C2C(=O)OC(C)(C(=O)OC)C(=O)C12C (stereo not given) | 3.24% [at 57.7 µM] (inactive)
COC(=O)C12CCC(C)C(C)C1C1=CCC3C4(C)CCC(OC(C)=O)C(C)(C)C4CCC3(C)C1(C)CC2 (stereo not given) | 2% [at 57.7 µM] (inactive)
COC(=O)[C@@]1(c2ccc(C)cc2)C[C@H]1CN1CCC(O)(c2ccccc2)CC1 | 0.336% (inactive)
O=C1NC(Cc2c[nH]c3ccccc23)C(=O)NC1Cc1cnc[nH]1 (stereo not given) | 4.51% [at 57.7 µM] (inactive)

SMILES | activity change, negative = inhibition
CS(=O)(=O)c1ccc(-c2nnc(/C=C/c3nnc(-c4ccc(C#N)cc4)o3)n2-c2ccccc2Cl)nc1 | -3.03% (inactive)
C[C@H](NC(=O)CCc1nc2ccccc2c(=O)[nH]1)c1ccccc1 | -3.02% (inactive)
C/C=C/c1cc(OC)c2c(c1)[C@@H](C)[C@@H](c1ccc(O)c(OC)c1)O2 | -4.69% [at 57.7 µM] (inactive)
CC(C)c1ccc2c(c1)C(=O)CC1[C@@](C)(C(=O)O)CCC[C@]21C (stereo not given in full) | -12.3% [at 57.7 µM] (inactive)
COc1ccc(C[C@H](N)C(=O)N[C@@H]2[C@H](O)[C@H](n3cnc4c(N(C)C)ncnc43)O[C@@H]2CO)cc1 | -1.97% (inactive)
Cc1ccccc1C#Cc1ccc(CCC(=O)O)cc1 | -4.67% (inactive)
CC1OC(OCC2OC(OC3CCC4(C)C(CCC5(C)C4CC=C4C6CC(C)(C)CCC6(C(=O)OC6OC(CO)C(O)C(O)C6O)CCC45C)C3(C)CO)C(O)C(O)C2O)C(O)C(O)C1O (stereo not given) | -6.51% [at 30.2 µM] (inactive)
C=C1CCC[C@]2(C)CC[C@@H](C(=C)C(=O)O)[C@H](O)[C@@H]12 | 1.24% (inactive)
OC[C@H]1O[C@@H](OC[C@H]2O[C@@H](OC/C=C/c3ccccc3)[C@H](O)[C@@H](O)[C@@H]2O)[C@@H](O)[C@@H]1O | 0.368% [at 57.7 µM] (inactive)
COc1cc(O)cc(/C=C/c2ccc(O[C@@H]3O[C@H](CO)[C@@H](O)[C@H](O)[C@H]3O)cc2)c1 | 4.47% [at 57.7 µM] (inactive)
C1CCC[C@H]2CCCN3CC[C@@H](CCCCCC[C@@H]4CCCN5CC[C@@H](CC1)O[C@@H]45)O[C@@H]23 | -0.14% [at 0.247 µM] (inactive)
CC(=O)/C=C/[C@H]1[C@](C)(O)[C@@H](O)[C@H](OC(C)=O)C2C(C)(C)CCC[C@@]21C (stereo not given in full) | 3.96% [at 57.7 µM] (inactive)
CC(=O)OC1C[C@@]2(C)[C@@H](CC[C@@H](C)[C@]23Cc2c(O)cc4c(c2O3)CNC4=O)C(C)(C)[C@@H]1O (stereo not given in full) | 0.445% [at 57.7 µM] (inactive)
CN(C)C/C=C/C(=O)Nc1cc2c(Nc3ccc(F)c(Cl)c3)ncnc2cc1OC1CCOC1 (stereo not given) | -5.46% (inactive)
N[C@H]1Cc2ccccc2N(O)C1=O | 0.0448% (inactive)
COc1cc(/C=C/C(=O)O[C@H]2[C@H](O)[C@@H](CO)O[C@@]2(CO)O[C@H]2O[C@H](CO)[C@@H](O)[C@H](O)[C@H]2O)ccc1O | 2.08% [at 57.7 µM] (inactive)
Cc1cc(C)cc(C(=O)NOCCCCCC(=O)NO)c1 | 1.54% (inactive)
Cn1cc(S(=O)(=O)c2ccc(Cl)cc2)c2cccc(N3CCNCC3)c21 | -9% (inactive)
COCCOc1ccc(N2CCN(CCn3ncc4c3nc(N)n3nc(-c5ccco5)nc43)CC2)cc1 | -6.95% (inactive)
O=C(O)/C=C/c1cc2c(cc1O[C@@H]1O[C@H](CO)[C@@H](O)[C@H](O)[C@H]1O)OCO2 | 1.45% [at 57.7 µM] (inactive)
